According to PMC12864922, “TDP-43 directly inhibits mRNA accumulation in neurites through modulation of mRNA stability”:
Whole data set: some 9,900 sequences, median “r (bound/input frequency ratio)” near 0.7, cut for the highest 2% near 6.5. This is one part of a sample in which the highest values are shown more often than they occur.

B1: ENSMUSG00000028439.233|Fam219a (ssRNA)
RNA: GGGAGUUCUACAGUCCGACGAUCGCUUCGAUAUCCGCAUGCUACACCGACAGAGUCUUUUCAUACCAGAAGGAAUUUCUUCACAGGAGUUUCUGCAAAAGACUAUGACAUCUGUGUGUCUGUGGUCUCACGAGGUACCUGGAGGUGUAUGUGCACGGACAUGGGAAGUACGUGAAGAUUUAUUUCGGGAAAAGUGGUGUGUGUGUAGCUGUACUGGGUGUCAUGUAUGCUGUUGCUUCUGCUGCUGGUCUGGUCUGAGGGAGGAAAGCUGAGGCUGUAGCUCAGUGAGAUGGUGGCUCUCCCACUCUUGCGGUCGCACUAGUGUGGAAUUCUCGGGUGUCAAGG
B2: ENSMUSG00000058297.21|Spock2 (ssRNA)
RNA: GGGAGUUCUACAGUCCGACGAUCGCUUCGAUAUCCGCAUGCUACAGGCCAGGGUGCCGACGGCCAGAAAGACAGGCCAGAAGAGACCUGGACAACAGCAGGCAACUUAGCAAAUGGAUCCGGAAGUCAGUGCGGAGGACCCUGGCUCCAGUGGGGGAGGACUGGGGAGUGUGGCUUGUGUGUAUGUGUGAUAUGAGAUGUGUGUGUAUGAUGUGAGAUGUGAGUGUGUGAUGUGAGAUGUGUGUAUGUGAGAUGUGUGUGUGUGUGUGUGUGUGUGUGAUGUGAGUCACCCAAAGGUCCCUAUCUCUUGCGGUCGCACUAGUGUGGAAUUCUCGGGUGUCAAGG
B3: ENSMUSG00000058297.19|Spock2 (ssRNA)
RNA: GGGAGUUCUACAGUCCGACGAUCGCUUCGAUAUCCGCAUGCUACGACGGCCUCGGCAGGCCAGGGUGCCGACGGCCAGAAAGACAGGCCAGAAGAGACCUGGACAACAGCAGGCAACUUAGCAAAUGGAUCCGGAAGUCAGUGCGGAGGACCCUGGCUCCAGUGGGGGAGGACUGGGGAGUGUGGCUUGUGUGUAUGUGUGAUAUGAGAUGUGUGUGUAUGAUGUGAGAUGUGAGUGUGUGAUGUGAGAUGUGUGUAUGUGAGAUGUGUGUGUGUGUGUGUGUGUGUGUGAUGUGAGUCACCCCUCUUGCGGUCGCACUAGUGUGGAAUUCUCGGGUGUCAAGG
B4: ENSMUSG00000058297.18|Spock2 (ssRNA)
RNA: GGGAGUUCUACAGUCCGACGAUCGCUUCGAUAUCCGCAUGCUAAGCCCUCGACGGCCUCGGCAGGCCAGGGUGCCGACGGCCAGAAAGACAGGCCAGAAGAGACCUGGACAACAGCAGGCAACUUAGCAAAUGGAUCCGGAAGUCAGUGCGGAGGACCCUGGCUCCAGUGGGGGAGGACUGGGGAGUGUGGCUUGUGUGUAUGUGUGAUAUGAGAUGUGUGUGUAUGAUGUGAGAUGUGAGUGUGUGAUGUGAGAUGUGUGUAUGUGAGAUGUGUGUGUGUGUGUGUGUGUGUGUGAUGUGAGCUCUUGCGGUCGCACUAGUGUGGAAUUCUCGGGUGUCAAGG
B5: ENSMUSG00000058297.20|Spock2 (ssRNA)
RNA: GGGAGUUCUACAGUCCGACGAUCGCUUCGAUAUCCGCAUGCUACCUCGGCAGGCCAGGGUGCCGACGGCCAGAAAGACAGGCCAGAAGAGACCUGGACAACAGCAGGCAACUUAGCAAAUGGAUCCGGAAGUCAGUGCGGAGGACCCUGGCUCCAGUGGGGGAGGACUGGGGAGUGUGGCUUGUGUGUAUGUGUGAUAUGAGAUGUGUGUGUAUGAUGUGAGAUGUGAGUGUGUGAUGUGAGAUGUGUGUAUGUGAGAUGUGUGUGUGUGUGUGUGUGUGUGUGAUGUGAGUCACCCAAAGGUCUCUUGCGGUCGCACUAGUGUGGAAUUCUCGGGUGUCAAGG
B6: ENSMUSG00000058297.5|Spock2|221:225;229:242;251:259 (ssRNA)
RNA: GGGAGUUCUACAGUCCGACGAUCGCUUCGAUAUCCGCAUGCUAAGAAGAGGCAGGGGAGGAGGCCGAGGAGGAGGAGGGUGAGGCGGGUGAGGCAGAUGAUGGAGGCUACAUCUGGUAGAUAGCCCUCGACGGCCUCGGCAGGCCAGGGUGCCGACGGCCAGAAAGACAGGCCAGAAGAGACCUGGACAACAGCAGGCAACUUAGCAAAUGGAUCCGGAAGUCAGUGCGGAGGACCCUGGCUCCAGUGGGGGAGGACUGGGGACACACGCUACACACAUACACACAUAUGAGAACACACACAACUCUUGCGGUCGCACUAGUGUGGAAUUCUCGGGUGUCAAGG
B7: ENSMUSG00000058297.20|Spock2|131:135;139:152;161:172;186:192;201:210;216:241 (ssRNA)
RNA: GGGAGUUCUACAGUCCGACGAUCGCUUCGAUAUCCGCAUGCUACCUCGGCAGGCCAGGGUGCCGACGGCCAGAAAGACAGGCCAGAAGAGACCUGGACAACAGCAGGCAACUUAGCAAAUGGAUCCGGAAGUCAGUGCGGAGGACCCUGGCUCCAGUGGGGGAGGACUGGGGACACACGCUACACACAUACACACAUAUGAGAACACACACAUACAUGUGAGAUGUGACACACACAUGUGAGAACACACAUACUGAGAACACACACACACACACACACACACACAUGUGAGUCACCCAAAGGUCUCUUGCGGUCGCACUAGUGUGGAAUUCUCGGGUGUCAAGG
B8: ENSMUSG00000058297.21|Spock2|125:129;133:146;155:166;180:186;195:204;210:235 (ssRNA)
RNA: GGGAGUUCUACAGUCCGACGAUCGCUUCGAUAUCCGCAUGCUACAGGCCAGGGUGCCGACGGCCAGAAAGACAGGCCAGAAGAGACCUGGACAACAGCAGGCAACUUAGCAAAUGGAUCCGGAAGUCAGUGCGGAGGACCCUGGCUCCAGUGGGGGAGGACUGGGGACACACGCUACACACAUACACACAUAUGAGAACACACACAUACAUGUGAGAUGUGACACACACAUGUGAGAACACACAUACUGAGAACACACACACACACACACACACACACAUGUGAGUCACCCAAAGGUCCCUAUCUCUUGCGGUCGCACUAGUGUGGAAUUCUCGGGUGUCAAGG
B9: ENSMUSG00000058297.22|Spock2 (ssRNA)
RNA: GGGAGUUCUACAGUCCGACGAUCGCUUCGAUAUCCGCAUGCUAAGGGUGCCGACGGCCAGAAAGACAGGCCAGAAGAGACCUGGACAACAGCAGGCAACUUAGCAAAUGGAUCCGGAAGUCAGUGCGGAGGACCCUGGCUCCAGUGGGGGAGGACUGGGGAGUGUGGCUUGUGUGUAUGUGUGAUAUGAGAUGUGUGUGUAUGAUGUGAGAUGUGAGUGUGUGAUGUGAGAUGUGUGUAUGUGAGAUGUGUGUGUGUGUGUGUGUGUGUGUGAUGUGAGUCACCCAAAGGUCCCUAUGUUAUUCUCUUGCGGUCGCACUAGUGUGGAAUUCUCGGGUGUCAAGG
B10: ENSMUSG00000058297.19|Spock2|137:141;145:158;167:178;192:198;207:216;222:247 (ssRNA)
RNA: GGGAGUUCUACAGUCCGACGAUCGCUUCGAUAUCCGCAUGCUACGACGGCCUCGGCAGGCCAGGGUGCCGACGGCCAGAAAGACAGGCCAGAAGAGACCUGGACAACAGCAGGCAACUUAGCAAAUGGAUCCGGAAGUCAGUGCGGAGGACCCUGGCUCCAGUGGGGGAGGACUGGGGACACACGCUACACACAUACACACAUAUGAGAACACACACAUACAUGUGAGAUGUGACACACACAUGUGAGAACACACAUACUGAGAACACACACACACACACACACACACACAUGUGAGUCACCCCUCUUGCGGUCGCACUAGUGUGGAAUUCUCGGGUGUCAAGG
B11: ENSMUSG00000058297.18|Spock2|143:147;151:164;173:184;198:204;213:222;228:253 (ssRNA)
RNA: GGGAGUUCUACAGUCCGACGAUCGCUUCGAUAUCCGCAUGCUAAGCCCUCGACGGCCUCGGCAGGCCAGGGUGCCGACGGCCAGAAAGACAGGCCAGAAGAGACCUGGACAACAGCAGGCAACUUAGCAAAUGGAUCCGGAAGUCAGUGCGGAGGACCCUGGCUCCAGUGGGGGAGGACUGGGGACACACGCUACACACAUACACACAUAUGAGAACACACACAUACAUGUGAGAUGUGACACACACAUGUGAGAACACACAUACUGAGAACACACACACACACACACACACACACAUGUGAGCUCUUGCGGUCGCACUAGUGUGGAAUUCUCGGGUGUCAAGG
B12: ENSMUSG00000043670.167|Diras1 (ssRNA)
RNA: GGGAGUUCUACAGUCCGACGAUCGCUUCGAUAUCCGCAUGCUAGGUUUGGGGUGCUGAGGGUGGGGUGCCCAGCUGAGAGUCUAUCAGCAAAGUCCCUGUGUGCGGUGAUAGGACUAGUGGCUGCUGCCCUAGGGCUCUGACAGAAUCUGAGCCUCUUUGCUGGUCAUGUGUACUCUGGAGACUGUCCCCCAUGUCUGCCCUGAGUUACGGAGCCCCUGUGGUAUCUGCGAGACUGUCCAGGAGACUUGAGUGGCUCCUGGGCCUGUGUCCCACCCAGAUGAGGGUGACUUAGAAUUCUGUGUCUCUUGCGGUCGCACUAGUGUGGAAUUCUCGGGUGUCAAGG
B13: ENSMUSG00000042529.74|Kcnj12 (ssRNA)
RNA: GGGAGUUCUACAGUCCGACGAUCGCUUCGAUAUCCGCAUGCUAACUUGGGCAAGACUGUUUACAAACAAAAACAAACAAACAAACAAUCAAAAAAAAAACCCACCCCACAAAACACAAGAAAACAUUAACAGGUGGUUCAAUUUUUAAAAUUCCUGGUGUGGGGACAGUUGGAAUUCUACUCAGCGCUGCCAGGCAAGCAGCUGGACGGAGAACCCUGAGGGUUCUCAGAGGUCUGUUUUCUCCCUCACGUGGGCCAGGGCCUUAAGCGAGUUGUCAUGCUUAAGGAUGAAUCAGGCUGCUUGCUCUUGCGGUCGCACUAGUGUGGAAUUCUCGGGUGUCAAGG

These binders were tested against TDP-43 (Homo sapiens, UniProt Q13148 1-414) (assay: RNA Bind-n-Seq with designed 260-mer pool; 25 mM Tris-HCl, 150 mM KCl, 3 mM MgCl2, BSA (printed 500 mg/mL), 20 units/mL SUPERase IN; pH not stated; 500 nM RNA pool, 1 h, 4 C; TDP-43 5, 50, 500 nM; high values mean tight binding). Details: protein: recombinant; tags: SBP (GST cleaved off with PreScission; pGEX-GST-SBP).
TDP-43, sequence (Q13148 whole entry): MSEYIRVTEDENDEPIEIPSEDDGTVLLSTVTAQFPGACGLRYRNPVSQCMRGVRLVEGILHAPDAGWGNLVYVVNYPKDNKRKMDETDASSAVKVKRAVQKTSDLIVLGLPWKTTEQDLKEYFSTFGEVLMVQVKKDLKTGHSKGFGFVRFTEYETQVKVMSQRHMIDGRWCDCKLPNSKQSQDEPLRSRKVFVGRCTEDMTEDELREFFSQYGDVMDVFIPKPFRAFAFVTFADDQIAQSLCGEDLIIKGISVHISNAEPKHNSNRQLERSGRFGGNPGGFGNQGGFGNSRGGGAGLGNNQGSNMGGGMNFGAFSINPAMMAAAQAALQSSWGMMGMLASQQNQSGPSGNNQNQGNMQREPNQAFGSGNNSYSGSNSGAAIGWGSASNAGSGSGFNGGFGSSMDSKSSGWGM
Method in brief: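 Streptavidin beads captured recombinant SBP-tagged TDP-43 at 5, 50 or 500 nM, and the beads were incubated for 1 h at 4 °C with 500 nM of an in vitro-transcribed pool of 260-nt 3′ UTR oligos in 25 mM Tris-HCl, 150 mM KCl, 3 mM MgCl2, BSA and SUPERase IN. After washing, bound RNA was eluted with biotin, reverse transcribed, PCR-amplified and sequenced. Binding is reported as R, the mapped-read-normalized abundance of each oligo in the bound sample divided by its abundance in the input. Two independent protein batches served as duplicates.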

Binder | binding signal
B1 | 3.93 R (bound/input frequency ratio)
B2 | 6.78 R (bound/input frequency ratio)
B3 | 6.67 R (bound/input frequency ratio)
B4 | 7.4 R (bound/input frequency ratio)
B5 | 8.16 R (bound/input frequency ratio)
B6 | 2.97 R (bound/input frequency ratio)
B7 | 1.82 R (bound/input frequency ratio)
B8 | 2.78 R (bound/input frequency ratio)
B9 | 5.79 R (bound/input frequency ratio)
B10 | 3.73 R (bound/input frequency ratio)
B11 | 3.16 R (bound/input frequency ratio)
B12 | 1.03 R (bound/input frequency ratio)
B13 | 1.56 R (bound/input frequency ratio)
